Assay results: PubChem BioAssay AID1159580 (chemical genetic matrix, 2015)
Out of some 5,500 compounds screened, about 2,000 (36%) were called active. Not shown: some 18% with an inconclusive outcome. No stated cut-off is given here; in the data, active means normalized growth mostly below about 0.91 (no sharp cut-off); inconclusive means no clear call, values can overlap the other calls; inactive means mostly above about 0.92. The list shows a part of the results.

Experiment: chemical genetic growth profiling, strain panel (AID 1159580);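 further: tested at 20 µM; growth read once vehicle control cultures reached saturation at 30 °C; 1 = growth at the plate median or of vehicle wells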
Settings: growth OD

Measured: normalized growth

C1CCC(C(CC2CCCCN2)C2CCCCC2)CC1 (centres undefined)
active: S. cerevisiae deletion strains, locus YJR075W, strain HOC1, stronger effect = lower value 0.606 | S. cerevisiae deletion strains, locus YKL190W, strain CNB1, stronger effect = lower value 0.143 | S. cerevisiae deletion strains, locus YKR001C, strain vps1, stronger effect = lower value 0.0792 | S. cerevisiae deletion strains, locus YLR039C, strain RIC1, stronger effect = lower value 0.247 | S. cerevisiae deletion strains, locus YLR058C, strain SHM2, stronger effect = lower value 0.703 | S. cerevisiae deletion strains, locus YLR262C, strain YPT6, stronger effect = lower value 0.151 | S. cerevisiae deletion strains, locus YLR268W, strain sec22, stronger effect = lower value 0.605 | S. cerevisiae deletion strains, locus YLR320W, strain mms22, stronger effect = lower value 0.862 | S. cerevisiae deletion strains, locus YLR330W, strain CHS5, stronger effect = lower value 0.381 | S. cerevisiae deletion strains, locus YLR342W, strain FKS1 (second series), stronger effect = lower value 0.167 | S. cerevisiae deletion strains, locus YLR371W, strain rom2, stronger effect = lower value 0.266 | S. cerevisiae deletion strains, locus YLR418C, strain cdc73, stronger effect = lower value 0.423 | S. cerevisiae deletion strains, locus YML016C, strain PPZ1, stronger effect = lower value 0.363 | S. cerevisiae deletion strains, locus YML032C, strain rad52, stronger effect = lower value 0.877 | S. cerevisiae deletion strains, locus YMR058W, strain fet3, stronger effect = lower value 0.853 | S. cerevisiae deletion strains, locus YMR223W, strain ubp8, stronger effect = lower value 0.454 | S. cerevisiae deletion strains, locus YMR231W, strain pep5, stronger effect = lower value 0.0752 | S. cerevisiae deletion strains, locus YMR263W, strain SAP30, stronger effect = lower value 0.843 | S. cerevisiae deletion strains, locus YMR307W, strain GAS1, stronger effect = lower value 0.174 | S. cerevisiae deletion strains, locus YNL067W, strain RPL9B, stronger effect = lower value 0.793 | S. cerevisiae deletion strains, locus YNL233W, strain BNI4, stronger effect = lower value 0.245 | S. cerevisiae deletion strains, locus YNL307C, strain MCK1, stronger effect = lower value 0.267 | S. cerevisiae deletion strains, locus YNR052C, strain pop2, stronger effect = lower value 0.14 | S. cerevisiae deletion strains, locus YOL006C, strain TOP1, stronger effect = lower value 0.115 | S. cerevisiae deletion strains, locus YOR061W, strain CKA2, stronger effect = lower value 0.114 | S. cerevisiae deletion strains, locus YOR069W, strain VPS5, stronger effect = lower value 0.906 | S. cerevisiae deletion strains, locus YOR106W, strain vam3, stronger effect = lower value 0.458 | S. cerevisiae deletion strains, locus YOR136W, strain idh2, stronger effect = lower value 0.77 | S. cerevisiae deletion strains, locus YOR184W, strain ser1, stronger effect = lower value 0.608 | S. cerevisiae deletion strains, locus YOR270C, strain vph1, stronger effect = lower value 0.452 | S. cerevisiae deletion strains, locus YPL051W, strain arl3, stronger effect = lower value 0.886 | S. cerevisiae deletion strains, locus YPL055C, strain LGE1, stronger effect = lower value 0.4 | S. cerevisiae deletion strains, locus YPR163C, strain tif3, stronger effect = lower value 0.0807 | S. cerevisiae deletion strains, locus YPR167C, strain met16, stronger effect = lower value 0.844 | S. cerevisiae deletion strains, strain wtn01, stronger effect = lower value 0.317 | S. cerevisiae strains, strain wild type, stronger effect = lower value 0.314
inactive: S. cerevisiae deletion strains, locus YJR066W, strain TOR1, stronger effect = lower value 0.973 | S. cerevisiae deletion strains, locus YKL009W, strain mrt4, stronger effect = lower value 1 | S. cerevisiae deletion strains, locus YKL068W, stronger effect = lower value 1.01 | S. cerevisiae deletion strains, locus YKL085W, strain MDH1 (second series), stronger effect = lower value 0.996 | S. cerevisiae deletion strains, locus YKL085W, strain MDH1, stronger effect = lower value 0.996 | S. cerevisiae deletion strains, locus YKL160W, strain elf1, stronger effect = lower value 0.952 | S. cerevisiae deletion strains, locus YKR026C, strain gcn3, stronger effect = lower value 0.988 | S. cerevisiae deletion strains, locus YKR091W, strain srl3, stronger effect = lower value 0.989 | S. cerevisiae deletion strains, locus YLL001W, strain dnm1, stronger effect = lower value 0.992 | S. cerevisiae deletion strains, locus YLL026W, stronger effect = lower value 0.985 | S. cerevisiae deletion strains, locus YLL041C, strain sdh2, stronger effect = lower value 0.967 | S. cerevisiae deletion strains, locus YLR027C, strain aat2, stronger effect = lower value 0.977 | S. cerevisiae deletion strains, locus YLR102C, strain apc9, stronger effect = lower value 1.01 | S. cerevisiae deletion strains, locus YLR113W, strain HOG1, stronger effect = lower value 1.02 | S. cerevisiae deletion strains, locus YLR221C, strain rsa3, stronger effect = lower value 0.98 | S. cerevisiae deletion strains, locus YLR258W, strain gsy2, stronger effect = lower value 0.99 | S. cerevisiae deletion strains, locus YLR262C, strain YPT6 (second series), stronger effect = lower value 1.08 | S. cerevisiae deletion strains, locus YLR342W, strain FKS1, stronger effect = lower value 0.981 | S. cerevisiae deletion strains, locus YLR357W, strain rsc2, stronger effect = lower value 0.963 | S. cerevisiae deletion strains, locus YLR370C, strain arc18, stronger effect = lower value 0.981 | S. cerevisiae deletion strains, locus YLR384C, strain iki3, stronger effect = lower value 0.972 | S. cerevisiae deletion strains, locus YML120C, strain ndi1, stronger effect = lower value 0.973 | S. cerevisiae deletion strains, locus YML124C, strain tub3, stronger effect = lower value 0.954 | S. cerevisiae deletion strains, locus YMR078C, strain ctf18, stronger effect = lower value 1.02 | S. cerevisiae deletion strains, locus YMR125W, strain sto1, stronger effect = lower value 0.897 | S. cerevisiae deletion strains, locus YMR129W, stronger effect = lower value 0.972 | S. cerevisiae deletion strains, locus YMR205C, strain PFK2, stronger effect = lower value 0.93 | S. cerevisiae deletion strains, locus YNL071W, strain lat1, stronger effect = lower value 0.975 | S. cerevisiae deletion strains, locus YNL183C, strain NPR1, stronger effect = lower value 0.976 | S. cerevisiae deletion strains, locus YNL209W, strain ssb2, stronger effect = lower value 0.974 | S. cerevisiae deletion strains, locus YNL248C, strain rpa49, stronger effect = lower value 0.926 | S. cerevisiae deletion strains, locus YNL250W, strain rad50, stronger effect = lower value 1.01 | S. cerevisiae deletion strains, locus YNL271C, strain bni1, stronger effect = lower value 1.01 | S. cerevisiae deletion strains, locus YNL298W, strain CLA4, stronger effect = lower value 1.01 | S. cerevisiae deletion strains, locus YNL322C, strain KRE1 (second series), stronger effect = lower value 0.975 | S. cerevisiae deletion strains, locus YNR049C, strain mso1, stronger effect = lower value 0.99 | S. cerevisiae deletion strains, locus YOL147C, strain pex11, stronger effect = lower value 0.941 | S. cerevisiae deletion strains, locus YOR001W, strain rrp6, stronger effect = lower value 0.893 | S. cerevisiae deletion strains, locus YOR070C, strain gyp1, stronger effect = lower value 0.979 | S. cerevisiae deletion strains, locus YOR080W, strain dia2, stronger effect = lower value 0.988 | S. cerevisiae deletion strains, locus YOR083W, strain WHI5, stronger effect = lower value 0.94 | S. cerevisiae deletion strains, locus YOR144C, strain elg1, stronger effect = lower value 1.02 | S. cerevisiae deletion strains, locus YOR231W, strain MKK1, stronger effect = lower value 1.02 | S. cerevisiae deletion strains, locus YOR265W, strain rbl2, stronger effect = lower value 0.979 | S. cerevisiae deletion strains, locus YOR290C, strain snf2, stronger effect = lower value 0.869 | S. cerevisiae deletion strains, locus YOR316C, strain cot1, stronger effect = lower value 0.97 | S. cerevisiae deletion strains, locus YPL078C, strain atp4, stronger effect = lower value 0.973 | S. cerevisiae deletion strains, locus YPL106C, strain sse1, stronger effect = lower value 0.984 | S. cerevisiae deletion strains, locus YPL240C, strain hsp82, stronger effect = lower value 0.98 | S. cerevisiae deletion strains, locus YPL241C, strain CIN2, stronger effect = lower value 0.93 | S. cerevisiae deletion strains, locus YPL256C, strain CLN2, stronger effect = lower value 1.02 | S. cerevisiae deletion strains, locus YPR119W, strain clb2, stronger effect = lower value 0.935 | S. cerevisiae deletion strains, locus YPR141C, strain kar3, stronger effect = lower value 1.03
